Screening results as filed in PubChem BioAssay.
The list is not random: actives were taken first. Their share in the collection is about 4%.
Glioma ERSR ind: induces the endoplasmic reticulum stress response in human glioma cells; U87-MG GRP78 promoter luciferase reporter, 16 h; hit rate 0.02% among 420,000; Potency, µM, most hits filed as activators; active = well fitted activation curve with a large enough effect; note: series mostly up to about 76 µM; nearly all actives have a fitted effect of over 35% in size
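ERSR induction read as luciferase luminescence (Bright-Glo, 10 min at room temperature) in stably transfected human U87-MG glioma cells exposed to compounds for 16 h, using GRP78 as sensor.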
D1 antag: blocks dopamine activation of the human D1 receptor; P21728; HEK293 TREx D1 cells, calcium flux, dopamine EC80; stronger effect = lower value; activity change, negative = inhibition, % at 10 µM; hit rate 3.2% among 360,000; AID 504652; in the data active = activity change below about -30%
Target sequence (P21728 whole entry, looked up): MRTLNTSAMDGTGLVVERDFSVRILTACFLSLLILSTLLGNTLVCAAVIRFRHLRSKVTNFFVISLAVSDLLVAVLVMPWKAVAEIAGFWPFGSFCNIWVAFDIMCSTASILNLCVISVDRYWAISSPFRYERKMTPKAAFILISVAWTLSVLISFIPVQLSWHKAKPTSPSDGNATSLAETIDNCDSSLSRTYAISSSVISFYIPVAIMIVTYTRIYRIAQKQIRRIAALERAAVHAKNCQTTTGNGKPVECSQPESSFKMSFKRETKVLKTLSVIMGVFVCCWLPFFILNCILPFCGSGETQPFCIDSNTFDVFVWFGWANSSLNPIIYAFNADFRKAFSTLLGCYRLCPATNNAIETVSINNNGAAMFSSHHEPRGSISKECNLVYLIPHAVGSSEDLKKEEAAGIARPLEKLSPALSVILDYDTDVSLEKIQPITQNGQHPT
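Using tetracycline-induced force-coupled D1 Hek293 cells and a calcium dye, signals were followed for 180 s after compound, then for 180 s after EC80 dopamine, to detect inhibitors.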
D1 ag: human D1 receptor agonism. P21728. HEK293 T-REx D1 cells, calcium flux, agonist mode. activation, % at 2 µM. hit rate 1% among 360,000
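Inducible HEK293 T-REx D1 cells, force-coupled to calcium signalling, were plated at 4000 cells/well with tetracycline and held overnight at 30 C. After no-wash calcium dye loading, compound-evoked calcium rise over 180 s flagged agonists.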
TRHR agonist: agonists of human TRH receptor; TRHR cells, calcium flux fluo-8, FDSS agonist mode; activation, % at 2 µM; hit rate 0.18% among 360,000; AID 493084
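TRHR-expressing cells, plated overnight in medium with 10% serum, were loaded with fluo-8 calcium dye at room temperature. After a 10 s baseline, library compound was pin-added and calcium release was recorded kinetically (ex 480/em 530) as agonist response.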
TRHR enhancer: allosterically enhances the human TRH receptor; TRHR cells, fluo-8 calcium fluorescence, EC20 TRH enhancement; hit rate 0.66% among 360,000; enhancement, % at 2 µM; P34981; AID 493056; in the data active = enhancement above about 30%
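Enhancer read-out: after compound pinning and an initial kinetic agonist-mode read, an EC20 of TRH (10 nM final) was injected and fluo-8 calcium signal (Ex 480/Em 530) followed at 1 s/cycle for 100 cycles in TRHR-expressing cells.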
D1 potentiator: enhances dopamine response at the human D1 receptor | P21728 | HEK293 TREx D1 cells, calcium flux, dopamine EC20 potentiation | potentiation, % at 10 µM | hit rate 0.036% among 360,000; in the data active = potentiation above about 30%
Large screens that a line does not name were inactive. Cut-off read from the data, not from the text of the source, unless noted: active = activation above about 30%; inactive = the rest.

CCCCC(=O)OCC(=O)Nc1cccc(S(=O)(=O)NC2=NCCCCC2)c1	D1 antag -32.2
Cn1c(=O)[nH]c(N)c(Br)c1=O	none (no result: D1 antag, D1 ag, TRHR agonist, TRHR enhancer, D1 potentiator)
COc1ccccc1NC(=S)N(CCCN(C)C)Cc1cc2cc3c(cc2[nH]c1=O)OCO3	none
COCCOC(=O)c1c(C)oc2ccc(NS(=O)(=O)c3ccc(C)cc3)cc12	none
CCOC(=O)c1cc(CC)sc1NC(=O)COc1ccccc1C	none
O=C(O)Cc1cccc(OCCCN(Cc2cccc(C(F)(F)F)c2Cl)CC(c2ccccc2)c2ccccc2)c1	none (no result: D1 antag, D1 ag, TRHR agonist, TRHR enhancer, D1 potentiator)
COc1ccc(-c2noc(COc3cc(C)ccc3C)n2)cc1OC	D1 ag 47
CC(C)(Oc1ccc(Cl)cc1)C(=O)NC1CCN(Cc2ccccc2)CC1	D1 antag -51
CCOC(=O)c1c(C)[nH]c(C2=NNC(=Nc3ccccc3)SC2)c1C	none
O=C(O)c1ccc(NC(=S)NC2CCCCC2)cc1	none
CCN(CC)S(=O)(=O)c1cc(C(=O)N(C)CC(=O)Nc2ccc(Cl)cc2)ccc1Cl	D1 antag -33
O=C(CSc1nnc(CNC(=O)c2c(F)cccc2Cl)o1)Nc1cccc(F)c1	D1 antag -33
CC1(c2ccc([N+](=O)[O-])cc2)NC(=O)N(CC(=O)c2ccc3c(c2)OCO3)C1=O (stereo unspecified)	D1 ag 34
O=C(Nc1ccc(F)cc1)c1ccc2c(=O)n3c(nc2c1)CCCCC3	none
Cc1ccc(NC(=O)NC2CC(=O)N(c3ccc4c(c3)OCCO4)C2)c(C)c1 (stereo unspecified)	D1 antag -47.2
Cc1ccc(NC(=O)c2cc(S(=O)(=O)N(C)C)ccc2N2CCCC2)cc1S(=O)(=O)N(C)C	Glioma ERSR ind 32µM
Cc1ccc(CNS(=O)(=O)c2ccc(CN3C(=O)c4cccnc4C3=O)cc2)o1	none
NC(=O)Nc1ccc(C(=O)OCC(=O)NC2CCCCC2)cc1	none
NCCc1c(-c2ccccc2)n(-c2ccccc2)c2ccccc12	D1 ag 102
Cc1cc(-n2c(C)cc(C(=S)N3CCOCC3)c2C)ccc1Br	none
CCOc1ccc(OCCCCNC(C)(C)C)cc1	D1 antag -81
CC1C(=O)N2CCCc3cc(NC(=O)C(=O)NCCc4ccccc4)cc1c32 (stereo unspecified)	D1 antag -35
O=C(OCC#CCSc1nnc(-c2cccc3ccccc23)s1)c1cccs1	none (no result: Glioma ERSR ind)
CN1CCC(Oc2ccc(Sc3ccccc3)cc2)CC1	D1 ag 78
Cc1ncc(CCl)c2c1OC(C)(C)OC2	none
Cc1ccc(S(=O)(=O)NCCCCCC(=O)NC(C)(C)CO)cc1	none
CC1(C(=O)Nc2cccc3ccccc23)CC1(Br)Br (stereo unspecified)	D1 antag -31
CCCS(=O)(=O)c1c(S(=O)(=O)CCC)c2cnccn2c1C(=O)c1ccc(Cl)cc1	TRHR enhancer 33
Cc1[nH]nc(SCC(=O)Nc2cccc(O)c2)c1[N+](=O)[O-]	none
CCCC(=O)Nc1cccc(Oc2ccc3c(c2)C(=O)NC3=O)c1	TRHR enhancer 35
Cc1ccc(S(=O)(=O)N(Cc2ccc(F)cc2)Cc2ccco2)cc1	D1 antag -33
c1ccc(Nc2nc3ccccc3o2)cc1	none
CC1=C(C(=O)OC(C)C)C(c2cccnc2)n2ncnc2N1 (stereo unspecified)	D1 antag -34.3 (no result: D1 potentiator)
CC(C)CCNC(=O)C1CC(c2ccc(C(F)(F)F)cc2)=NO1 (stereo unspecified)	D1 antag -42, D1 ag 32
CC(C)Oc1cccc(C(=O)Nc2ccc(N3CCN(C)CC3)cc2)c1	D1 antag -57
Cc1ccc(-c2c(C(=O)N/N=C/c3ccoc3)nnn2-c2nonc2N)cc1	D1 ag 44
O=C(Cc1ccccc1)Nc1ccc(F)cc1	none
O=C(CSc1nnc(CNC(=O)c2ccc(F)cc2)o1)NCCc1ccccc1	none
O=C(NC1=NCCS1)c1cccc(S(=O)(=O)N2CCCCC2)c1	D1 antag -34 (no result: Glioma ERSR ind)
Brc1ccc(-c2nnc3sc(CN4CCN(c5ccccc5)CC4)cn23)cc1	none
